Measurements as given in PubChem BioAssay (Tox21).
Inconclusive results are not listed. Calls of active or inactive are those of the source. Unless noted, calls follow the shape of the dose curve; as a rule, active = well fitted curve in the direction sought with a large enough effect in the repeat runs; inconclusive = weak or mixed curves; inactive = no such curve, though single readings can be large; an effect the other way counts as inactive or inconclusive.

Experiments:
[1] = qHTS assay to identify small molecule agonists of the RXR signaling pathway - cell viability counter screen (AID 1159529);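 also: HEK 293T cells carrying an RXR-alpha UAS beta-lactamase reporter; series mostly up to about 77 µM; nearly all actives have a fitted effect of over 50% in size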
Outline: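 Steps: seed RXR-alpha-UAS-bla HEK 293T cells in assay medium containing 2% charcoal-stripped FBS; incubate 5 hr; add compounds in DMSO; incubate 16 hr at 37 C; after the bla read, add CellTiter-Glo and read luminescence at 30 min.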

[2] = qHTS assay to identify small molecule antagonists of the retinoid acid receptor (RAR) signaling pathway - cell viability counter screen (AID 1159551); also: nearly all actives have a fitted effect of over 35% in size
Outline: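 Retinol-stimulated (1 uM final) C3RL4 cells, compound 6 h, 37 C; readout CellTiter-Glo luminescence (ATP) after 30 min RT incubation.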

[3] = qHTS assay to identify small molecule antagonists of the retinoic acid receptor (RAR) signaling pathway (AID 1159552; also: nearly all actives have a fitted effect of over 50% in size)
Outline: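 Retinol at 1 uM final stimulated RARE-luciferase expression in C3RL4 cells exposed to test compounds for 6 hr at 37 C. Reduced luminescence, read 30 min after detection reagent, indicated pathway antagonism.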

[4] = qHTS assay to identify small molecule agonists of the retinoic acid receptor (RAR) signaling pathway (AID 1159553); also: potency is read from the fitted curve at half-maximal effect
Outline: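 Reporter readout comes from luciferase under RARE control in C3RL4 cells; compound exposure lasts 6 hr at 37 C in 5% CO2, and luminescence is recorded following a 30 min room-temperature incubation with reagent.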

[5] = target: Luciferin 4-monooxygenase (Photinus pyralis) (UniProt P08659); assay: qHTS assay to identify small molecule inhibitors of firefly luciferase (AID 1224835); also: series mostly up to about 120 µM; nearly all actives have a fitted effect of over 25% in size
Luciferin 4-monooxygenase (Photinus pyralis), sequence (P08659 whole entry, looked up): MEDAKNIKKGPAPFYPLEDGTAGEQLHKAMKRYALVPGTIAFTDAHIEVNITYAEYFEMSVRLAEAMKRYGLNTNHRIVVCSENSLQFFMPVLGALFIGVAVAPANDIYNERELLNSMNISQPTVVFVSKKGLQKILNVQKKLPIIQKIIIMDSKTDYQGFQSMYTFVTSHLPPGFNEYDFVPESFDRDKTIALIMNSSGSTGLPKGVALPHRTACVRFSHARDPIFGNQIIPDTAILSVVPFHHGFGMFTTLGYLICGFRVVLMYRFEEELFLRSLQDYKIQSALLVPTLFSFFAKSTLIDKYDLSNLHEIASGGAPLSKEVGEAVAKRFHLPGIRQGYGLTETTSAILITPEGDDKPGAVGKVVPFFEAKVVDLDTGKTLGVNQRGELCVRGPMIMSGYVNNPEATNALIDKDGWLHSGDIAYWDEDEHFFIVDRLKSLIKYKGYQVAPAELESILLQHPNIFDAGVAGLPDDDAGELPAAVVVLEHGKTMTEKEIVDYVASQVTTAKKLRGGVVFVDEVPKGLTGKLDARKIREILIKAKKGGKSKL
Outline: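 Biochemical qHTS: compounds run as interplate titrations against purified firefly enzyme, with D-luciferin and ATP each at its KM concentration. Light output recorded by CCD imaging.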

[6] = qHTS assay to identify small molecule agonists of the constitutive androstane receptor (CAR) signaling pathway - cell viability counter screen (AID 1224836); also: series mostly up to about 92 µM; nearly all actives have a fitted effect of over 45% in size
Outline: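 Cells were seeded and incubated 4 hrs. Compounds were added across 15 concentrations together with PK11195 at 0.75 uM final. Plates were incubated 23 hrs at 37 C. CellTiter-Fluor was added and fluorescence measured.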

[7] = target: Nuclear receptor subfamily 1 group I member 3 (Homo sapiens) (UniProt Q14994); assay: qHTS assay to identify small molecule antagonists of the constitutive androstane receptor (CAR) signaling pathway (AID 1224838);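 also: HepG2 cells stably expressing hCAR with CYP2B6 luciferase reporter stimulated by CITCO; nearly all actives have a fitted effect of over 40% in size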
Nuclear receptor subfamily 1 group I member 3 (Homo sapiens), sequence (Q14994 whole entry, looked up): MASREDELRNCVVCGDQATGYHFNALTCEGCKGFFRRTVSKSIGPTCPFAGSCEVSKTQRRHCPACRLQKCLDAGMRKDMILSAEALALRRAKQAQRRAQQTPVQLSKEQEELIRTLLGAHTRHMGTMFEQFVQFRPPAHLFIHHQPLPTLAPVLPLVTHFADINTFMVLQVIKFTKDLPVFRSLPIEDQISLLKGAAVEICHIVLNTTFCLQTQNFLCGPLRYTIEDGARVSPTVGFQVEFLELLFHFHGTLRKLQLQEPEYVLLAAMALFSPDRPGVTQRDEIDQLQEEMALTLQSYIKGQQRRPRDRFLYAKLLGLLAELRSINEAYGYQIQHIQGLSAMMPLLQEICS
Outline: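 Cell line: HepG2 double-stable for hCAR and CYP2B6-2.2kb reporter. Agonist: CITCO, 50 nM final. Compounds: 15 concentrations, 24 h, 37 C. Detection: ONE-Glo luminescence.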

[8] = target: Nuclear receptor subfamily 1 group I member 3 (Homo sapiens) (UniProt Q14994); assay: qHTS assay to identify small molecule agonists of the constitutive androstane receptor (CAR) signaling pathway (AID 1224839); also: nearly all actives have a fitted effect of over 15% in size; also: potency is read from the fitted curve at half-maximal effect;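 as to activation: HepG2 cells stably carrying human CAR and a CYP2B6 luciferase reporter; series mostly up to about 92 µM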
Outline: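 Cells were plated and incubated 4 hrs, then dosed with compounds at 15 concentrations. PK11195 was added to 0.75 uM final. After 24 hrs at 37 C, luciferase luminescence was measured.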

[9] = target: Thyrotropin receptor (Homo sapiens) (UniProt P16473); assay: qHTS assay to identify small molecule agonists of the thyroid stimulating hormone receptor (TSHR) signaling pathway (AID 1224843; calls by dose curve; also: nearly all actives have a fitted effect of over 45% in size)
Thyrotropin receptor (Homo sapiens), sequence (P16473 whole entry, looked up): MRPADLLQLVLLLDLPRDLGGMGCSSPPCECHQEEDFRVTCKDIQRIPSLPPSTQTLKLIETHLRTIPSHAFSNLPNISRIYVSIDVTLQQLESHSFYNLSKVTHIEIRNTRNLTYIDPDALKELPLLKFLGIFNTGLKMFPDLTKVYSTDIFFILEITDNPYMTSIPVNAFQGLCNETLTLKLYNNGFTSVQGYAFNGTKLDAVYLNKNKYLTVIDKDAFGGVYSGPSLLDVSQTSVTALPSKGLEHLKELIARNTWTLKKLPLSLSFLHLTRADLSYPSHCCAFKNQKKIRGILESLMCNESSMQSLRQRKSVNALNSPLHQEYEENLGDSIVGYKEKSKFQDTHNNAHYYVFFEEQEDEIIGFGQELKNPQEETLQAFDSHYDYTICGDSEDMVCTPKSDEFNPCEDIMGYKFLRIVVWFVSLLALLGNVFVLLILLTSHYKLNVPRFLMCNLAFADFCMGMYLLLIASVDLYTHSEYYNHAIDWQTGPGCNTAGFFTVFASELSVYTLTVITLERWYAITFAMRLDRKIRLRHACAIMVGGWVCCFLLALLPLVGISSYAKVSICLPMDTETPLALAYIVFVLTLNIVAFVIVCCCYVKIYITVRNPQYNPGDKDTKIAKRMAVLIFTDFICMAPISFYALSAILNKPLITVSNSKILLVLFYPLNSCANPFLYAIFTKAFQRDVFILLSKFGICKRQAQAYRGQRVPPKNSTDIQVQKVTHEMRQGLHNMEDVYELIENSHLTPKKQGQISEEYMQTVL
Outline: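 TSHR-HEK293 cells in agonist mode, 30 min room-temperature step, then cAMP measured by competitive HTRF (cAMP-d2 with anti-cAMP cryptate) after 1 h at room temperature. Tested at 15 concentrations in triplicate.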

[10] = qHTS assay to identify small molecule antagonists of the constitutive androstane receptor (CAR) signaling pathway - cell viability counter screen (AID 1224837); also: series mostly up to about 92 µM; nearly all actives have a fitted effect of over 45% in size
Outline: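 Counter screen run in HepG2-CYP2B6-hCAR cells: 4 hr settle, compound titration (15 concentrations) with 50 nM CITCO, 23 hr at 37 C/5% CO2, CellTiter-Fluor fluorescence.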

[11] = qHTS assay to identify small molecule antagonists of the estrogen related receptor signaling pathway with the pleiotropic PPARgamma coactivator (PGC) from Tox21 10K library - cell viability counter screen (AID 1224840; active = well fitted cell-killing curve with a large enough effect in the repeat runs, not every such curve was filed as active; also: nearly all actives have a fitted effect of over 40% in size)
Outline: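 Following seeding of 2,000 PGC/ERR cells/well and 6 hours' incubation, test compounds were delivered in DMSO. The plates then sat 17.5 hours at 37 C before a fluorogenic live-cell protease reagent (CellTiter-Fluor) was read after 30 min.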

[12] = qHTS assay to identify small molecule antagonists of the estrogen related receptor signaling pathway with the pleiotropic PPARgamma coactivator (PGC) from Tox21 10K library (AID 1224841; call rule not given here; also: series mostly up to about 92 µM; actives are mostly falling curves and most rising ones were filed inactive; nearly all actives have a fitted effect of over 50% in size)
Outline: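 qHTS antagonist format: PGC/ERR cells, 2k/well, compound in DMSO by pin transfer after 6 h attachment, 18 h treatment at 37 C, One-Glo luminescence read at 30 min.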

[13] = qHTS assay to identify small molecule agonists of the estrogen related receptor signaling pathway with the pleiotropic PPARgamma coactivator (PGC) from Tox21 10K library (AID 1224842); also: nearly all actives have a fitted effect of over 15% in size
Outline: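 PGC/ERR reporter cell line, 2,000 cells per well, incubated 6 h at 37 C before 23 nL compound in DMSO was added. After 18 h at 37 C, One-Glo luminescence read following 30 min at room temperature.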

[14] = qHTS assay to identify small molecule antagonists of the estrogen related receptor (ERR) signaling pathway from Tox21 library - cell viability counter screen (AID 1224834); also: nearly all actives have a fitted effect of over 30% in size
Outline: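 After 17.5 h of compound exposure at 37 C, ERR cells are incubated with CellTiter-Fluor for 30 min and fluorescence intensity serves as the viability measure.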
% is scaled to controls: 0 for no effect and ±100 for the full control effect.

Nc1cnn([C@@H]2O[C@H](CO)[C@@H](O)[C@H]2O)c(=O)n1
inactive: Potency [1] | Potency [2] | Potency [3] | Potency [4] | Potency [5] | Potency [6] | Potency [7] | Potency [8] | Potency [9]

Cc1ncsc1CCO
inactive: Potency [1] | Potency [2] | Potency [3] | Potency [4] | Potency [5] | Potency [6] | Potency [10] | Potency [7] | Potency [8] | Potency [11] | Potency [9]

O=C(O)COC(=O)Cc1ccccc1Nc1c(Cl)cccc1Cl
inactive: Potency [1] | Potency [2] | Potency [3] | Potency [4] | Potency [5] | Potency [6] | Potency [10] | Potency [11] | Potency [12] | Potency [13] | Potency [9]

CC(C)c1ccc2c(C(C)C)cc(C(C)C)c(S(=O)(=O)O)c2c1
inactive: Potency [1] | Potency [2] | Potency [3] | Potency [4] | Potency [14] | Potency [5] | Potency [6] | Potency [10] | Potency [11] | Potency [9]

Cl/C(=C\n1cncn1)c1ccc(Cl)cc1Cl
inactive: Potency [1] | Potency [2] | Potency [3] | Potency [4] | Potency [14] | Potency [5] | Potency [6] | Potency [7] | Potency [8] | Potency [11] | Potency [12] | Potency [9]

CCCCOc1cc(C(=O)OCCN(CC)CC)ccc1N
inactive: Potency [1] | Potency [2] | Potency [3] | Potency [4] | Potency [5] | Potency [6] | Potency [7]

CCN(CCO)CCCC(C)Nc1ccnc2cc(Cl)ccc12 (stereo not drawn)
inactive: activity change, negative = cytotoxicity [1] -6.26% [at 6.97 µM] | activity change, negative = cytotoxicity [2] 0.797% [at 8.39 µM] | activity, negative = inhibition [3] -1.6% [at 8.39 µM] | activation [4] 0.716% [at 8.36 µM] | viability change, negative = cytotoxic [14] -2.66% [at 8.39 µM] | viability change, negative = cytotoxic [6] -11% [at 8.39 µM] | activity change, negative = cytotoxicity [10] -10.3% [at 8.39 µM] | activation [9] -1.08% [at 8.39 µM]

c1ccc(OCc2ccc(CCCN3CCOCC3)cc2)cc1
inactive: Potency [1] | Potency [2] | Potency [3] | Potency [6] | Potency [10] | Potency [12] | Potency [13] | Potency [9]
active: Potency [4] 13.3 µM | Potency [8] 29.8 µM

Oc1ccc2c(c1)OCO2
inactive: Potency [1] | Potency [2] | Potency [3] | Potency [4] | Potency [5] | Potency [6] | Potency [7] | Potency [8] | Potency [11] | Potency [9]

N#Cc1c(F)cccc1F
inactive: Potency [1] | Potency [2] | Potency [3] | Potency [4] | Potency [5] | Potency [6] | Potency [10] | Potency [7] | Potency [8] | Potency [9]

SC1CCCC1
inactive: Potency [1] | Potency [2] | Potency [3] | Potency [4] | Potency [14] | Potency [5] | Potency [6] | Potency [10] | Potency [11] | Potency [9]
